Source: PubChem (Broad Institute)
Only a sample is shown.
aSyn UTR act = Activators via SNCA 5'UTR binding, MLPCN. alpha-synuclein 5'UTR reporter, activators screen. activity score, % (tested at 7.5 µM), hits read low. actives 7.1% (n = 300,000); in the data active = activity score below about -60%
* = called active by the depositor.

SMILES	aSyn UTR act
Cc1cccc(Nc2nn3c(=O)c4ccccc4nc3s2)c1	-160*
Cc1ccccc1Cn1c(=O)n(Cc2ccco2)c(=O)c2ccccc21	56
CCOc1ccc(NC(=S)NC(=O)/C=C/c2ccc(Br)cc2)c([N+](=O)[O-])c1	-79*
COc1ccc2nc(NC3=NCCC3)sc2c1	-179*
Clc1ccc(/C=N/N2CCCCC2)cc1	-103*
Cn1c(NC(=S)Nc2ccccc2)nc2ccccc21	-99*
O=C(O)c1c(-c2ccc(Cl)cc2)cn2ccccc12	-167*
Cc1ccc(C(=O)N=c2sccn2C)cc1S(=O)(=O)N1CCOCC1	-160*
C=C(C)CNC(=O)CCc1nnc(C2(c3ccc(Cl)cc3)CCC2)o1	-98*
COc1cccc(C(=O)Nc2cccc(-c3ccc(N4CCOCC4)nn3)c2)c1	-72*
O=C(COc1ccccc1Cl)N1CCc2ccccc21	-135*
CCOC(=O)N/C(N)=N/c1nc2ccccc2s1	-116*
Cc1ccc(NC(=O)c2ccc(=O)[nH]n2)cc1C	-102*
CC(C)CC(=O)Nc1ccc(-c2nnn(CC(=O)NCc3ccco3)n2)cc1	-102*
CCOC(=O)Cc1csc(NC(=O)/C=C/c2ccc(Cl)cc2)n1	-64*
Cc1oc(-c2ccc(-c3ccccc3)cc2)nc1CN1CCN(CC(=O)N(C)C)CC1	-143*
c1ccc2nc3c(nc2c1)OCC1CCCCN31 (stereo not drawn)	-91*
O=C(Nc1cccc(F)c1)Nc1ccc(Cl)cn1	-135*
O=C(C1=NN[C@@H]2C(=O)N(c3cccc(F)c3)C(=O)[C@H]12)c1ccc2ccccc2n1	-79*
COc1ccc(-c2nc(C#N)c(NCCc3ccccc3)o2)cc1OC	-142*
O=C(Nc1ccc2c(c1)OCO2)Nc1ccc2c(c1)OCO2	-129*
Cc1csc(NC(=O)c2cc3c(s2)CCCCC3)n1	92
N#Cc1ccccc1CSc1ccc(-c2nc3ccccc3[nH]2)cn1	-120*
Cc1ccc(Nc2nnc(-c3ccccc3N)o2)cc1C	-135*
COc1ccc(-c2cc(C(F)F)n3ncc(C(=O)N4CCc5ccccc54)c3n2)cc1	60
SMILES	aSyn UTR act
Cc1csc2ncc(C(=O)Nc3ccccc3Cl)c(=O)n12	-204*
COc1ccc(-c2nnc(SCC(=O)Nc3ccccc3OC)o2)cc1	-145*
c1cnc2c(c1)ccc1cccnc12	85
CC(=O)[C@@]1(O)C(C)CC2C3C=C(C)C4=Cc5c(cnn5-c5ccccc5)C[C@]4(C)C3C(O)C[C@@]21C (stereo partly drawn)	81
C=CCn1c(NCc2ccc(N(C)C)cc2)nc2ccccc21	-63*
Cc1ccnc(NC(=O)COc2ccc(Cl)cc2)n1	-83*
CCc1nccn1CCC(=O)N1CCCC(N2CCN(c3cccc(Cl)c3)CC2)C1 (stereo not drawn)	-67*
COc1ccc(NC(=O)c2coc3ccccc23)cc1OC	-122*
Cn1c(/C=C/c2ccc([N+](=O)[O-])o2)nc2ccccc2c1=O	98
COc1ccccc1CNC(=O)[C@@H]1CCCN1S(=O)(=O)c1ccc(C)cc1	-113*
CCOc1ccc(C(=O)OCC(=O)c2c(N)n(C)c(=O)n(C)c2=O)cc1OCC	-118*
O=C(NC1CCCCC1)N1CCc2ccccc2C1	-85*
Cc1nc2cc(-c3ccc(Cl)cc3)nn2c(C)c1CCC(=O)NC(C)c1ccc2c(c1)OCCO2 (stereo not drawn)	74
CC(=O)C1=C(C)NC(SCC(=O)c2cc(Cl)ccc2Cl)=C(C#N)C1c1ccco1 (stereo not drawn)	-130*
C=CCN(CC=C)CCOc1ccc(OC(C)C)cc1	-63*
O=C(COc1ncnc2cc(Cl)ccc12)c1ccccc1	-62*
COc1ccccc1NC(CC(=O)c1ccccc1)C(=O)OCC(=O)c1ccc(C)c(C)c1 (stereo not drawn)	-127*
c1ccc(OCc2nc(-c3cccs3)no2)cc1	-173*
CN(C)/C=N/c1sc2c(c1C#N)CCCC2	-80*
Cc1ccc(/C=N/NC(=O)c2cccs2)o1	-65*
CCCC1(C)Nc2ccccc2-c2nc3ccccc3n21 (stereo not drawn)	-96*
Nc1nc(N2CCN(C(=O)c3ccco3)CC2)nc2ccccc12	-102*
Clc1cc2nc(-c3cccnc3Cl)[nH]c2cc1Cl	-229*
CC1(C)CC(=O)c2c(O)cc(OCc3ccc([N+](=O)[O-])cc3)cc2O1	-150*
N#CCCN1CCCc2cc(N=Nc3ccc(C(F)(F)F)cc3)ccc21	-191*
SMILES	aSyn UTR act
C=CCn1cccc(C(=O)Nc2ccc(Cl)cc2)c1=O	-141*
COc1ccccc1-c1coc2cc(O)cc(O)c2c1=O	-71*
COc1ccc(Nc2nccc3c2nnn3C)cc1	-144*
CCCCNC(=S)N=Nc1c(O)[nH]c2ccccc12	-81*
O=C(Nc1ccccc1)Nc1nnc(-c2cccs2)s1	-182*
Cc1csc(NC(=O)c2cn3ccccc3n2)n1	82
N#C/C(=C\c1ccc(OCC(N)=O)cc1)c1ccccc1	-154*
Cc1c(C(=O)Nc2cc(F)cc(F)c2)cnn1-c1ccccc1	-187*
NC(=O)N/N=C/c1ccc(-c2cccc(C(F)(F)F)c2)o1	-84*
COc1cccc(C(=O)NCCn2ccc3ccccc32)c1	-119*
CCOc1ccc(NC(=O)Nc2cccs2)cc1	-161*
COc1ccc(-c2csc(Nc3cccc(C)n3)n2)cc1	-232*
CC1CN(S(=O)(=O)c2cc(C(=O)NCCC3=CCCCC3)ccc2Cl)CC(C)O1 (stereo not drawn)	-85*
O=[N+]([O-])c1ccc2nc(-c3ccc(Cl)cc3)n(OCc3ccccc3)c2c1	-243*
COCCNC(=O)Cn1nc(-c2ccccc2OC)ccc1=O	-62*
Cc1ccc(C)c(-c2nc3cc(N)ccc3o2)c1	63
Cc1cnc(NC(=O)c2sc3ccccc3c2Cl)s1	59
COC(=O)c1sc(NC(=O)c2ccoc2C)nc1C	-136*
CCc1ccc2[nH]c(C(=O)Nc3ccc4c(c3)OCO4)cc2c1	-94*
Cc1ccc(-c2nn(-c3ccccc3)cc2/C=N/n2c(-c3ccncc3)n[nH]c2=S)cc1	-86*
Cc1nc(-c2ccc(Cl)cc2)sc1C1(C)CC(c2ccccc2)=NO1 (stereo not drawn)	-134*
COc1ccc2c(c1)[nH]c1c(=O)n(Cc3ccco3)cnc12	-65*
C/C=C(\C)c1nnc(NC(=O)c2ccco2)s1	-78*
Cc1cc(SCC(=O)c2ccccc2)nc(C)n1	-115*
Cc1ccc2nc(-c3cccc(NC(=O)c4ccco4)c3)[nH]c2c1	-121*
SMILES	aSyn UTR act
Cc1cccc(N(C)S(=O)(=O)c2ccc(-c3cnc(C4CC4)o3)cc2)c1	97
CCOC(=O)C(NC(=O)Nc1ncccn1)(Oc1ccccc1)C(F)(F)F (stereo not drawn)	-83*
Cc1nc(CC(=O)Nc2nc(-c3ccccc3)cs2)cs1	-66*
O=C(NCc1nc2ccccc2[nH]1)c1cccs1	-64*
Cc1nn(C)c(C)c1S(=O)(=O)N1CCC(C(=O)Nc2ccc3c(c2)OCCO3)CC1	-111*
CCOc1ccc2nc(SCc3ccc(OC)cc3)sc2c1	-83*
O=C(NCC(=O)N1CCCCC1)c1ccc(Cl)cc1Cl	-117*
COc1ccc2oc(=O)c(-c3nnc(NCc4ccco4)s3)cc2c1	-253*
Nc1c(C(=O)NCCc2ccccc2)nnn1Cc1ccccc1	-75*
O=C(NCC(c1cccs1)N1CCOCC1)c1ccc(Br)o1 (stereo not drawn)	-71*
COCC1CCN(C(=O)c2cc(COc3cc(C)c(Cl)c(C)c3)on2)C1 (stereo not drawn)	-91*
Cn1cc(-c2nnc(-c3ccccc3)o2)c2ccccc21	-64*
CN(C)/C=C(\C#N)C(=O)N/N=C/c1ccccc1	-69*
Cc1cccc(Nc2nc(-c3ccc(O)c(O)c3)cs2)n1	-224*
C/C(=N\Nc1ccc([N+](=O)[O-])cc1)c1ccc(O)cc1	-217*
c1ccc2c(Oc3ccc4c(c3)OCO4)nncc2c1	-71*
COc1ccc(/C(N)=C/C(=O)C(C)(C)C)cc1	-98*
O=c1nc(Nc2ccc(OCc3ccccc3)cc2)sc2ncccc12	-96*
